Laboratory results published in PubChem BioAssay AID1745848 (National Center for Advancing Translational Sciences (NCATS), 2022).
Hit rate of the full screen: of about 2,100 compounds, about 940 (45%) were called active. Another 48% or so got no clear call; they are omitted. The call rests on the fitted dose curve; in most records, active means well fitted inhibition curve with a large enough effect; inconclusive means small, poorly fitted or top-dose-only effect; inactive means no such curve, though single readings can be large or run the other way. So high a share suggests a set chosen from earlier hits. Some of the results follow.

Test: Confirmatory qHTS for Inhibitors of ATXN expression; further: nearly all actives have a fitted effect of over 65% in size;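 on activity change, negative = inhibition: 0% = DMSO vehicle wells and -100% = medium-only wells without cells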
Conditions: ATXN2-luciferase reporter cells, luminescence, 24 h; series mostly up to 11.5 µM; activity change, negative = inhibition: at the top concentration
How it was run: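 A titration, incubated 24 h with reporter cells expressing ATXN2-luciferase. Luminescence (SteadyGlo) gives ATXN2 expression, multiplexed GF-AFC fluorescence gives viability; normalised to DMSO and medium-only wells.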
Potency means the concentration at half of the fitted maximal effect.

| SMILES | Potency | activity change, negative = inhibition |
| --- | --- | --- |
| O=S(=O)(c1ccc(Cl)cc1)N1CCN(Cc2ccc(O)c3ncccc23)CC1 | 3.55 µM (active) | – |
| Cc1cc(N/N=C/c2ccc(O)cc2O)nc(-n2nc(C)cc2C)n1 | 5.01 µM (active) | – |
| Cc1ccccc1C(=O)N1CCN(c2ccc(NC(=O)c3ccc4c(c3)OCCO4)cc2)CC1 | 3.98 µM (active) | – |
| CC(C)(CC(=O)N1CCN(c2ccc(Cl)cc2)CC1)CC1=NS(=O)(=O)c2ccccc2N1 | 2.51 µM (active) | – |
| O=c1c(O)c(-c2ccccc2)oc2ccccc12 | – | -8.49% (inactive) |
| N/C(=C\C(=O)c1cc(Cl)ccc1O)C(Cl)(Cl)Cl | 3.16 µM (active) | – |
| O=C(N/N=C/c1ccc([N+](=O)[O-])s1)c1ccccc1Br | 14.1 µM (active) | – |
| Cc1nnc(SC(C)C(=O)Nc2ccc(Cl)cn2)n1Cc1ccccc1 (stereo not given) | – | -20.6% [at 57.5 µM] (inactive) |
| COc1ccc(/C=N/NC(=O)c2nc(-c3ccccc3)n(-c3ccccc3)n2)c(O)c1 | 3.98 µM (active) | – |
| Cc1ccc2sc(N(CCCN(C)C)C(=O)c3ccc(S(=O)(=O)N4CCCCCC4)cc3)nc2c1C | 28.2 µM (active) | – |
| CCC(=O)NC(c1ccco1)c1cc(Br)c2cccnc2c1O (stereo not given) | 11.2 µM (active) | – |
| c1ccc2c(c1)c1c(c3ccccc32)CN2CCCC2C1 (stereo not given) | – | -29.2% [at 57.5 µM] (inactive) |
| CCOC(=O)c1c(SCCN2CCCC2)n(-c2ccccc2)c(=S)n(-c2ccccc2)c1=O | 2.24 µM (active) | – |
| COc1ccc(S(=O)(=O)N(C)C)cc1NC(=O)C1CCN(c2ncnc3sc(C)c(C)c23)CC1 | 22.4 µM (active) | – |
| C[C@H]1O[C@@H](O[C@H]2[C@@H](O)C[C@H](O[C@H]3[C@@H](O)C[C@H](O[C@H]4CC[C@@]5(C)[C@H](CC[C@@H]6[C@@H]5C[C@@H](O)[C@]5(C)[C@@H](C7=CC(=O)OC7)CC[C@]65O)C4)O[C@@H]3C)O[C@@H]2C)C[C@H](O)[C@@H]1O | 0.282 µM (active) | – |
| CCN1CCN(C(c2ccc(C(F)(F)F)cc2)c2ccc3cccnc3c2O)CC1 (stereo not given) | 3.55 µM (active) | – |
| Cc1c(N/N=C(\C#N)C(=O)c2ccc(Cl)cc2)c(=O)n(-c2ccccc2)n1C | 1.12 µM (active) | – |
| Cc1nc(SC2CC(=O)N(c3ccccc3)C2=O)n[nH]1 (stereo not given) | – | 5.8% [at 57.5 µM] (inactive) |
| Cc1cccc(/C=N/NC(=O)c2c(-c3ccccc3)noc2C)c1O | 1.26 µM (active) | – |
| CCc1ccc(N(CC)C(=O)c2ccc3c(Cl)c4c(nc3c2)CCC4)cc1 | 3.55 µM (active) | – |
| Cn1c(SCC(=O)N/N=C/c2ccc([N+](=O)[O-])s2)nnc1-c1ccc(Cl)cc1 | 10 µM (active) | – |
| Cc1[nH]c(=O)c(C(=O)/C=C/c2ccccc2)c2c1CCCC2 | 7.94 µM (active) | – |
| COc1ccc(-c2nnc(NC(=O)c3ccc(S(=O)(=O)N4COCC4(C)C)cc3)o2)cc1 | 2.51 µM (active) | – |

| SMILES | Potency | activity change, negative = inhibition |
| --- | --- | --- |
| COc1ccccc1-n1c(-c2ccccc2)c[n+]2c1CCc1ccccc1-2 | 7.94 µM (active) | – |
| COC(=O)c1cc(=O)n(CCc2ccc(OC)c(OC)c2)c(=Nc2ccc(F)c(Cl)c2)s1 | 3.16 µM (active) | – |
| COc1ccc(OC)c(C(=O)/C=C/c2ccccc2C(F)(F)F)c1 | 3.16 µM (active) | – |
| Cc1ccc(-c2cc(-c3ccccc3)nc(NN)n2)cc1 | 35.5 µM (active) | – |
| O=C(N/N=C/c1cc(O)ccc1Br)c1cccnc1 | 3.16 µM (active) | – |
| COc1cc(C(=O)O/N=C(\N)Cc2ccc([N+](=O)[O-])cc2)cc(OC)c1OC | 2.82 µM (active) | – |
| Cc1cc(C)cc(NC(=O)CSc2nc3[nH]ncc3c(=O)[nH]2)c1 | 2.51 µM (active) | – |
| CC[C@]12c3[nH]c4ccc(Cl)cc4c3CCN1C(=O)[C@@H](CC(=O)NCC13CC4CC(CC(C4)C1)C3)C[C@@H]2C(=O)N1CCN(C(=O)C2CC2)CC1 | 28.2 µM (active) | – |
| CCCC1CCC(c2ccc(C(=O)NN)cc2)CC1 (stereo not given) | 2.82 µM (active) | – |
| Cc1ccc2c(c1)N(C)/C(=C/c1cccc[n+]1C)S2 | 4.47 µM (active) | – |
| COc1cc(NS(=O)(=O)c2ccc(N/C=C(\C#N)c3nc4cc(Cl)ccc4o3)cc2)nc(OC)n1 | 3.98 µM (active) | – |
| Oc1c(C(c2ccccn2)N2CCCCC2)cc(Cl)c2cccnc12 (stereo not given) | 15.8 µM (active) | – |
| C=CCOC(=O)C1=C[C@@H](c2ccc3c(c2)OCO3)C[C@@H](OCCCCO)O1 | – | -7.67% [at 57.5 µM] (inactive) |
| C/C(=N\NC(=O)c1ccc(Cl)c(Cl)c1)c1ccccn1 | 0.178 µM (active) | – |
| CSc1sc(-c2nnc(SCC(=O)Nc3ccc(Cl)cc3)n2C)c2c1C=CCC2 | – | -17.3% (inactive) |
| O=C(Nc1nnc(-c2ccc(F)cc2)o1)c1cc(Cl)sc1Cl | 15.8 µM (active) | – |
| Cc1ccc2[nH]c(O)c(N=NC(=O)C3CC3c3ccccc3)c2c1Br (stereo not given) | – | -23.6% (inactive) |
| CCOc1cc(/C=C2\SC(=N)N(c3nccs3)C2=O)ccc1OCCN1CCOCC1 | 14.1 µM (active) | – |
| O=C(Nc1ccc(Cl)cc1)Nc1ccc(N2CCCC2)c(S(=O)(=O)Nc2ccccc2Cl)c1 | 3.55 µM (active) | – |
| O=C(N/N=C/c1cc([N+](=O)[O-])ccc1O)c1cc(-c2ccccc2)nc2ccccc12 | 3.16 µM (active) | – |
| COc1ccc(CC(=O)Nc2nc(-c3ccc(OC)c(OC)c3)cs2)cc1OC | 3.16 µM (active) | – |
| C=CCc1cccc(/C=N/NC(=O)CCC(=O)Nc2ccc(F)cc2)c1O | 3.55 µM (active) | – |
| CC(C)(C)c1cc[n+](C2=C([O-])c3ccccc3C(=O)/C2=N\S(=O)(=O)c2cccs2)cc1 | 1.12 µM (active) | – |

| SMILES | Potency | activity change, negative = inhibition |
| --- | --- | --- |
| O=C(N/N=C(\Cc1ncc[nH]1)c1ccccc1)c1cccnc1 | 3.16 µM (active) | – |
| CCn1c(C)cc(C(=O)CN2C(=O)c3ccccc3S2(=O)=O)c1C | 1.26 µM (active) | – |
| O=[N+]([O-])c1c(Nc2ccccn2)cc(Cl)c2nonc12 | 7.94 µM (active) | – |
| CCOC(=O)C(C(C)=O)c1c(Br)c(O)c(O)c2c(C(=O)c3ccc(C)cc3)coc12 (stereo not given) | 5.62 µM (active) | – |
| O=C(N/N=C(\Cc1ncc[nH]1)c1ccccc1)c1ccncc1 | 10 µM (active) | – |
| COc1ccc(-c2noc(CCCC(=O)NC3CCCC3)n2)cc1 | 8.91 µM (active) | – |
| COc1cccc(NC(=O)/C=C/c2ccc(S(=O)(=O)N3CCOCC3)cc2)c1 | – | -14.6% [at 57.5 µM] (inactive) |
| COc1cccc2c1C(=N)c1c(O)c3c(c(O)c1C2=O)CC(O)(C(C)=O)CC3OC1CC(N)C(O)C(C)O1 (stereo not given) | 0.224 µM (active) | – |
| O=C(CC1NCCc2ccccc21)Nc1ccc(Cl)cc1 (stereo not given) | – | 7.55% (inactive) |
| COc1ccc(Nc2c3ccccc3nc3ccccc23)cc1 | 14.1 µM (active) | – |
| Cc1cc(C)c2nc(N3CCCC(C(=O)N4CCN(c5ncccn5)CC4)C3)sc2c1 (stereo not given) | 3.16 µM (active) | – |
| Clc1ccc2c(NCc3ccccc3)ccnc2c1 | 15.8 µM (active) | – |
| Cc1ccc(NC(=O)/C=C/c2ccc([N+](=O)[O-])s2)c(C)c1 | 1.41 µM (active) | – |
| COc1ccc(C(=O)NCC(=O)N/N=C/c2ccc([N+](=O)[O-])s2)cc1OC | 10 µM (active) | – |
| COc1ccc(C2CC(c3cccc(Cl)c3)=NN2c2ccc(S(N)(=O)=O)cc2)cc1 (stereo not given) | 25.1 µM (active) | – |
| C=CCOc1ccc(CNc2ccc3[nH]c(=O)[nH]c3c2)cc1OC | – | -2% [at 57.5 µM] (inactive) |
| CCCCCCc1cc2cc(C(=O)Nc3ccccc3)c(=O)oc2cc1O | 0.794 µM (active) | – |
| CCCN(CCC)S(=O)(=O)c1ccc(C(=O)Nc2nnc(-c3cc(OC)cc(OC)c3)o2)cc1 | 1.58 µM (active) | – |
| COc1cccc(/C=N/NC(=O)c2ccc(=O)n(C)c2)c1O | 15.8 µM (active) | – |
| N#C/C(=C\C=C\c1ccccc1[N+](=O)[O-])C(=O)NC1CCCCC1 | 17.8 µM (active) | – |
| Cc1ccc(S(=O)(=O)Nc2cc(Cl)c(O)c3ncccc23)cc1 | 3.55 µM (active) | – |
| OC(c1ccc(Cl)cc1)c1ncc(-c2cccc(C(F)(F)F)c2)[nH]1 (stereo not given) | – | -16.3% (inactive) |
| O=C(Nc1ccccc1Cl)N1CCCN(c2nc(-c3ccccc3)ns2)CC1 | 15.8 µM (active) | – |

| SMILES | Potency | activity change, negative = inhibition |
| --- | --- | --- |
| Cc1ccc(OCC(O)Cn2c(=N)n(CCN3CCCCC3)c3ccccc32)cc1 (stereo not given) | 14.1 µM (active) | – |
| CC1CCCCC1NC(=O)/C(C#N)=C/C=C/c1ccccc1[N+](=O)[O-] (stereo not given) | 3.16 µM (active) | – |
| COc1ccc(-c2csc(NC(=O)c3ccccc3NS(=O)(=O)c3ccc(F)c(F)c3)n2)cc1 | 1.78 µM (active) | – |
| CN(C(=O)c1cnc(N2CCN(c3ncccn3)CC2)c2ccccc12)c1ccc(Cl)cc1 | 28.2 µM (active) | – |
| Cc1ccc(/C=C2/SC(=S)N(CCCC(=O)Nc3ccc(O)cc3)C2=O)cc1 | 1.41 µM (active) | – |
| O=C(Nc1nc(-c2ccccn2)cs1)c1ccc(F)c(S(=O)(=O)N2CCOCC2)c1 | 1.78 µM (active) | – |
| Cc1cc(C)n(-c2ccc(C(=O)N3CCN(S(=O)(=O)c4cccc(Br)c4)CC3)cc2)n1 | – | -11.3% (inactive) |
| COc1ccc(Cl)cc1C(Nc1cccnc1)c1ccc2cccnc2c1O (stereo not given) | 12.6 µM (active) | – |
| CCCCCCc1cc2cc(S(=O)(=O)c3ccc(C)cc3)c(=O)oc2cc1O | – | -15.6% (inactive) |
| COc1cccc(/C=N/NC(=O)c2ccc(-c3ccccc3)cc2)c1O | 2 µM (active) | – |
| CCCCCc1ccc(OCCCC[n+]2cccc(C)c2)c(CCCCC)c1 | 14.1 µM (active) | – |
| Cc1nn(-c2ccccc2)c2nc(-c3cccs3)cc(C(=O)NN)c12 | 14.1 µM (active) | – |
| Cn1nnnc1Sc1ncnc2scc(Br)c12 | 28.2 µM (active) | – |
| CCN(CC)S(=O)(=O)c1cc(NC(=O)C2CCN(c3ncnc4sc(C)c(C)c34)CC2)ccc1Cl | 3.55 µM (active) | – |
| O=C(N/N=C/c1cc(Br)cc(Br)c1O)c1ccncc1 | 2.82 µM (active) | – |
| CCn1c2ccccc2c2cc(/C=N/NC(=O)c3ccncc3)ccc21 | 1.41 µM (active) | – |
| COc1ccc(-c2nc(NC(=O)C3CC(=O)N(c4ccc5c(c4)OCCO5)C3)sc2C)cc1 (stereo not given) | 8.91 µM (active) | – |
| COC(=O)C1=C(C)N(Cc2ccccc2)C(=NCCc2ccccn2)N[C@H]1c1cccc(C(F)(F)F)c1 | 3.16 µM (active) | – |
| Cc1c(C(=O)N2c3ccccc3Sc3ccccc32)cccc1[N+](=O)[O-] | – | -28.2% [at 57.5 µM] (inactive) |
| Oc1ccc2ccccc2c1/C=C/c1ccc2c(Br)cc(Br)c(O)c2n1 | 12.6 µM (active) | – |
| CC1=C(CC[C@@H](C)CO)OC2CC3C4CCC5CC(O)CCC5(C)C4CC(=O)C3(C)C12 (stereo not given in full) | 3.16 µM (active) | – |
